AmpC detergent: blocks E. coli AmpC beta-lactamase in detergent assay | P00811 | AmpC hydrolysis of nitrocefin, absorbance 480 nm, 0.01% Triton | Potency, µM (doses to about 114 µM), most hits filed as inhibitors | 370,000 compounds, 0.041% hits | AID 485294; also: nearly all actives have a fitted effect of over 25% in size
Target sequence (P00811 whole entry, looked up): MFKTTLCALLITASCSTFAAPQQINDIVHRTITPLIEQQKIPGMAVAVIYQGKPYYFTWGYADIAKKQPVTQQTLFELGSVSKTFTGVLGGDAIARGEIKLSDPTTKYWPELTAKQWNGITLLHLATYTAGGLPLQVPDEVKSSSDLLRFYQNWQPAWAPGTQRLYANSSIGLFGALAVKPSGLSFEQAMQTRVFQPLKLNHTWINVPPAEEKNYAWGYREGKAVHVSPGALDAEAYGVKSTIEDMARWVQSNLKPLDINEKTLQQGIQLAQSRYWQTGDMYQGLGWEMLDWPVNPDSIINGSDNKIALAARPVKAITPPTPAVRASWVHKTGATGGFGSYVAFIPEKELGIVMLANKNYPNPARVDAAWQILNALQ
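20 mM phosphate pH 7.0 + 0.01% (detergent screen) or 0.0001% Triton X-100; 5.3 nM AmpC reagent; cpd preinc 15 min RT; nitrocefin (800 uM stock) to start; A480 q20 s × 4 min; Activity was normalised to no-enzyme and no-compound control wells.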
SARS PLP yeast: SARS-CoV PLP inhibition in yeast. S. cerevisiae expressing SARS-CoV PLpro, growth rescue. Potency, µM (doses to about 32.9 µM), usual class: activators. AID 485353. 330,000 compounds, 0.19% hits; calls by dose curve; also: nearly all actives have a fitted effect of over 55% in size
NS1 function inh: inhibitors of influenza NS1 protein function; Potency, µM (highest dose often 46.1 µM); 270,000 compounds, 0.4% hits; AID 2326; calls by dose curve; also: actives are rising curves; nearly all actives have a fitted effect of over 50% in size
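Growth recovery, yeast-based: influenza A NS1 expressed in S. cerevisiae causes slow growth, and suppressors are detected by OD600. The parent strain without NS1 is used as positive control.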
Giardia FBPA inh-1: inhibitors of Giardia lamblia fructose-1,6-bisphosphate aldolase | Potency, µM (highest dose often 59.6 µM), usual class: inhibitors | purified Giardia FBPA | AID 2451 | 290,000 compounds, 0.71% hits; also: nearly all actives have a fitted effect of over 55% in size
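40 nM FBPA preincubated 10 min at RT with compound (up to 57.5 uM final), then substrate plus GAPDH/TPI/NAD/arsenate coupling and diaphorase/resazurin added. Fluorescence read after 20 min at RT, 525/598 nm.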
AmpC no deterg: AmpC beta-lactamase inhibition without detergent; Potency, µM (titrated, usually from 57.1 µM), usual class: inhibitors; 330,000 compounds, 0.52% hits; P00811; AmpC nitrocefin hydrolysis, absorbance 480 nm, 0.0001% Triton; also: nearly all actives have a fitted effect of over 20% in size
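20 mM phosphate pH 7.0 + 0.01% (detergent screen) or 0.0001% Triton X-100; 5.3 nM AmpC reagent; cpd preinc 15 min RT; nitrocefin (800 uM stock) to start; A480 q20 s × 4 min; Activity was normalised to no-enzyme and no-compound control wells.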
Giardia growth: inhibitors of Giardia lamblia growth | Potency, µM (doses to about 57.5 µM), hits mostly inhibitors | 1,500 compounds, 5% hits | shares compounds with Giardia FBPA inh-1 | Giardia lamblia trophozoite growth inhibition;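 also: trophozoites exposed to compound for 48 h at 37 °C; nearly all actives have a fitted effect of over 70% in size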
Mammal cell tox: toxic to mammalian cells in Giardia aldolase counter-screen | shares compounds with Giardia FBPA inh-1 | mammalian cell viability counter-screen, qHTS | Potency, µM (titrated, usually from 57.5 µM), hits mostly inhibitors | 1,500 compounds, 4% hits;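 also: Chinese hamster ovary cells used as mammalian cytotoxicity surrogate; viability measured as cellular ATP by luminescence; compound exposure lasted 48 h before reading; nearly all actives have a fitted effect of over 60% in size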
Giardia FBPA inh-2: confirmation of Giardia fructose-bisphosphate aldolase inhibitors; shares compounds with Giardia FBPA inh-1; purified Giardia aldolase enzyme activity, qHTS; Potency, µM (series often up to 57.5 µM), usual class: inhibitors; 1,500 compounds, 5% hits; AID 2787; also: nearly all actives have a fitted effect of over 45% in size
Rabbit FBPA inh: rabbit FBP aldolase inhibition by Giardia aldolase hits | shares compounds with Giardia FBPA inh-1 | Rabbit muscle FBPA enzyme inhibition, selectivity counter-screen | Potency, µM (highest dose often 57.5 µM), hits mostly inhibitors | 1,500 compounds, 4% hits; also: nearly all actives have a fitted effect of over 60% in size
Target sequence (P00883 whole entry, looked up): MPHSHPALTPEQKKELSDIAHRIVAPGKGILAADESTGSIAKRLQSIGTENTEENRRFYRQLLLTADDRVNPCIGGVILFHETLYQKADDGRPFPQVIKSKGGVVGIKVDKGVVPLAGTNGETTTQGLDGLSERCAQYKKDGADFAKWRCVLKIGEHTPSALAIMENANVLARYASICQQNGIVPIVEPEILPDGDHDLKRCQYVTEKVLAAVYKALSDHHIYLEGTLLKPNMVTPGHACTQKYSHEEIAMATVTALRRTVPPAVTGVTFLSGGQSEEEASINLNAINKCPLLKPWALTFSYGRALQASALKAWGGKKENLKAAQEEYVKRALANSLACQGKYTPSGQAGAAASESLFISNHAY
GAPDH counter: GAPDH inhibition flagged for Giardia aldolase hits; shares compounds with Giardia FBPA inh-1; GAPDH coupling enzyme counterscreen, biochemical, qHTS; Potency, µM (series often up to 57.5 µM), actives largely listed as inhibitors; 1,500 compounds, 6% hits; also: nearly all actives have a fitted effect of over 55% in size
Hits are given with their value; – = inactive; ? = inconclusive; · = no result shown; [ ] = another dose, or the depositor's remark. Hits are enriched below; roughly 1.4% of the tested compounds scored in any of these assays. Unless noted, calls follow the shape of the dose curve; as a rule, active = well fitted curve in the direction sought with a large enough effect; inconclusive = small, poorly fitted or top-dose-only effect, or another doubt; inactive = no such curve, though single readings can be large; an effect the other way counts as inactive or inconclusive.

SMILES | AmpC detergent | SARS PLP yeast | NS1 function inh | Giardia FBPA inh-1 | AmpC no deterg | Giardia growth | Mammal cell tox | Giardia FBPA inh-2 | Rabbit FBPA inh | GAPDH counter
CC1(C)Cc2c(cnn2-c2ccccc2)C(NC(=O)CCCN2CCCC2=O)C1 (stereo not given) | ? | – | – | – | – | · | · | · | · | ·
CC1=C(C(=O)OCc2ccccc2)C(c2ccc(-c3ccccc3)cc2)NC(=O)N1CCCCCC(=O)O (stereo not given) | – | – | ? | – | – | · | · | · | · | ·
O=C(NN1C(=O)CSC1=S)c1cccnc1 | – | – | – | 16µM | – | – | – | – | – | –
CCC(=O)CC(c1ccccc1)c1c(O)c2ccccc2sc1=O (stereo not given) | – | – | – | – | – | · | · | · | · | ·
COc1cccc(N2CCN(Cc3ccco3)CC2)c1 | – | – | – | 25.1µM | – | ? | – | – | – | –
COc1cccc(-n2c(=O)c3ccccc3n3c(=S)[nH]nc23)c1 | – | – | – | ? | – | · | · | · | · | ·
Cc1cc(C)nc(NN=C2CCCC2)n1 | – | – | – | ? | – | · | · | · | · | ·
O=C1c2ccccc2C(=O)c2c(NC(=O)c3ccc4c5c(ncnc35)-c3ccccc3C4=O)cccc21 | · | · | – | · | · | · | · | · | · | ·
Cn1c(SCC(=O)c2ccc(O)c(O)c2)nnc1-c1cccs1 | – | – | – | 5µM | – | – | – | ? | – | –
CCC(=O)NNC(=S)NC(=O)c1ccc(C)cc1 | – | – | – | 17.7µM | – | ? | – | – | – | –
COCCCn1c(=O)c2ccccc2n2c(=S)[nH]nc12 | ? | – | – | 7.08µM | – | – | – | – | – | –
COc1ccccc1-c1c(C)nn2c(N3CCC(C)CC3)cc(C)nc12 | – | – | – | – | – | · | · | · | · | ·
CCOc1ccc(C2C3=C(CCCC3=O)Nc3ccc4ncccc4c32)cc1 (stereo not given) | – | – | – | – | – | · | · | · | · | ·
Cc1csc(N/N=C/c2ccccn2)n1 | – | – | · | 15.8µM | – | –[10.4 µM] | 25.1µM | – | – | –
CCOc1ccc(C(=S)N2CCN(C)CC2)cc1 | – | – | · | 18µM | – | – | – | – | – | –
O=C(N/N=C/c1c(O)n(-c2ccccc2)c(=S)[nH]c1=O)c1ccccc1 | – | – | – | – | – | – | – | ? | – | ?
O=S(=O)(c1cccc(S(=O)(=O)N2CCOCC2)c1)N1CCCCCC1 | – | – | – | – | – | · | · | · | · | ·
Cc1ccc(C(=O)Nc2nnc(S(=O)(=O)N3CCOCC3)s2)cc1 | – | – | – | 18µM | – | ? | – | ? | ? | 25µM
CCc1nc(C)ccc1OCC(=O)NCCCN(C)C | – | – | – | 13µM | – | –[10.4 µM] | – | – | – | –
S=C(NCc1ccc2[nH]c3c(c2c1)CCCC3)Nc1ccccc1 | – | – | – | – | ? | · | · | · | · | ·
O=C1CC(c2ccc(F)cc2)Cc2nc(N3CCN(c4ccccc4)CC3)ncc21 (stereo not given) | ? | – | – | – | – | · | · | · | · | ·
Cc1ccc(CNC(=O)CN(C(=O)C2(C)CC(=O)N=C3C=CC=CN32)c2ccccc2)cc1 (stereo not given) | ? | – | – | – | – | · | · | · | · | ·
Cc1nnc(SCc2cc(=O)[nH]c(=S)[nH]2)s1 | – | – | – | 7.9µM | – | – | – | – | – | –
O=C(c1ccc(F)cc1)N1CCC2(CC1)NCCc1[nH]cnc12 | – | – | – | · | – | · | · | · | · | ·
CC1=C(C(=O)O)N2C(=O)C(NC(=O)c3nn(C)cc3Cl)C2SC1 (stereo not given) | ? | – | – | – | – | · | · | · | · | ·
SMILES | AmpC detergent | SARS PLP yeast | NS1 function inh | Giardia FBPA inh-1 | AmpC no deterg | Giardia growth | Mammal cell tox | Giardia FBPA inh-2 | Rabbit FBPA inh | GAPDH counter
CC(C)COC(=O)C(C#N)c1nc2ccccc2nc1N1CCN(Cc2ccc3c(c2)OCO3)CC1 (stereo not given) | ? | – | – | – | – | · | · | · | · | ·
O=c1cc(O)c2sc(Nc3ccc(F)c(Cl)c3)nc2[nH]1 | – | – | · | 2µM | – | –[10.4 µM] | – | ? | ? | ?
CCOC(=O)c1cnc(-n2nc(C)cc2C)[nH]c1=O | – | – | – | 4.46µM | – | – | – | – | – | –
CCN(CC)c1nc(N2CCN(CCO)CC2)nc2ccccc12 | ? | – | – | 12.6µM | – | – | – | – | – | –
C[C@@H]1CN([C@@H](C)CO)C(=O)Cc2cc(NC(=O)C3CCCCC3)ccc2O[C@H]1CN(C)S(=O)(=O)c1ccccc1 | · | – | · | · | – | · | · | · | · | ·
COc1cccc(/C=C/C(=O)Nc2ccc(OC)nc2)c1 | – | – | – | 22µM | – | ? | – | – | – | –
CC1=C(C#N)c2nc(N)c(C#N)c(C)c2/C1=C\c1ccc(OCC(=O)O)c(Cl)c1 | – | – | – | 20µM | – | ? | – | – | – | –
O=C(O)COc1ccc(Br)cc1/C=N\Nc1ccccn1 | ? | – | – | 11µM | – | – | – | – | – | –
Cc1cc(C)cc(C(=O)N2CCC3(CC2)NCCc2[nH]cnc23)c1 | – | – | – | · | – | · | · | · | · | ·
O=C(/C=C/c1ccc(Br)cc1)NC(=S)N1CCOCC1 | – | – | – | – | – | · | · | · | · | ·
CCOC(=O)c1cccc(NC(=S)NC(=O)c2cccnc2)c1 | – | – | – | 10µM | – | – | – | – | – | –
O=C(NC(=S)Nc1ccccn1)c1cccc([N+](=O)[O-])c1 | – | – | – | 15.8µM | – | ? | – | – | – | –
Cc1cc(=O)[nH]c(SCC(=O)Nc2ccc(C(=O)O)cc2)n1 | – | – | – | – | – | · | · | · | · | ·
CC(=O)C1=C(c2ccc(Cl)c(Cl)c2)N(C(C)=O)n2c(nnc2C2CCCCC2)S1 | – | · | · | · | · | · | · | · | · | ·
CC(C)n1cnc2c(=S)nc[nH]c21 | – | – | – | 3.15µM | – | – | – | – | – | ?
Cc1ccc(C(C)C)cc1OCCn1cncn1 | ? | – | – | 22.4µM | – | –[10.4 µM] | – | – | – | ?
O=C(CN1CCN(c2ccccc2)CC1)Nc1nccs1 | – | – | – | – | – | · | · | · | · | ·
Cc1cccc(NC(=O)CSc2nnc(-c3ccccc3C)o2)c1 | – | – | – | – | – | · | · | · | · | ·
CC(=O)N1c2ccc(S(=O)(=O)N3CCC(C(=O)NCc4ccccc4Cl)CC3)cc2CC1C (stereo not given) | – | – | – | – | – | · | · | · | · | ·
O=C(N/N=C/c1ccccn1)c1ccc(NC(=O)c2cccc([N+](=O)[O-])c2)cc1 | – | – | · | 14.1µM | – | ? | – | – | – | –
COc1ccccc1NC(=O)C1=C(C)Nc2nc(SCc3ccccc3)nn2C1c1cccc(O)c1 (stereo not given) | – | · | · | · | · | · | · | · | · | ·
COc1ccc(NN=Nc2nc3c([nH]2)c(=O)n(C)c(=O)n3C)cc1 | – | – | – | 18µM | – | ? | – | 13µM | ? | ?
Cc1c(/C=N/Nc2ccc(F)cc2)c(O)n(C)c(=O)c1C#N | – | – | – | ? | – | · | · | · | · | ·
